Bioassay records as filed in PubChem BioAssay.
Shown are actives, neighbours in structure and some others; about 1.2% of the full set was active somewhere.
RXFP1 agonist: agonists of human relaxin receptor RXFP1; Q9HBX9; HEK293T-RXFP1 cAMP TR-FRET, 30 min; response scale: percent of porcine relaxin response, buffer zero; Potency, µM (doses to about 57.5 µM), inactives show top-dose activation, actives largely listed as activators; 370,000 tested, 0.3% active; AID 2676; active = well fitted activation curve with a large enough effect; inconclusive = small, poorly fitted or top-dose-only effect; note: potency is the fitted concentration of half-maximal effect; % is set by controls: 0 for no effect and ±100 for the full control effect; nearly all actives have a fitted effect of over 60% in size
Target sequence (Q9HBX9 whole entry, looked up): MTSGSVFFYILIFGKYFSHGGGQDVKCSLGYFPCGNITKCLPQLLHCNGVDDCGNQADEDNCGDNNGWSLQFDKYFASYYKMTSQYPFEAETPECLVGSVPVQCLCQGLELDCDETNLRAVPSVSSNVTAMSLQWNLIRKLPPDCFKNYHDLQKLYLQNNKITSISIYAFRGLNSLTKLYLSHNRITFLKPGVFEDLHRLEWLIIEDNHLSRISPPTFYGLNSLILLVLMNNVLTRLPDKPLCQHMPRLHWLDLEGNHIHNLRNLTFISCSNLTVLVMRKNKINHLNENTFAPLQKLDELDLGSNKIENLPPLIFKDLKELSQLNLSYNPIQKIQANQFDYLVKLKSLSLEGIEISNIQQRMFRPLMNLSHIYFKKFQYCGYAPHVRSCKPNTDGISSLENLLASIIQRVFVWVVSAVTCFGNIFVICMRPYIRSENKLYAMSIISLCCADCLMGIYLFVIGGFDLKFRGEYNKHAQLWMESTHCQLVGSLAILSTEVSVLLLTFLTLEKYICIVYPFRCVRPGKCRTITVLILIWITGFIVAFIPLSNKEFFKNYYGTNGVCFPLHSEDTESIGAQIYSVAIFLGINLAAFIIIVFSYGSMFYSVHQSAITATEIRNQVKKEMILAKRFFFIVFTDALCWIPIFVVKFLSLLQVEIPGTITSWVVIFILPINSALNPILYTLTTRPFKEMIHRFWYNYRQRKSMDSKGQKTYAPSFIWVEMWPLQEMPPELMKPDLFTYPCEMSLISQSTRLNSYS
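HEK293 cells stably expressing RXFP1, treated 30 min at 37C with compounds plus PDE4 inhibitor Ro 20174; cAMP measured by HTRF TR-FRET. Normalized to buffer and 29 nM porcine relaxin; EC50 by Hill fit.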
gsp ag: agonists of gsp mutant (McCune-Albright syndrome). gsp mutant cells, cAMP HTRF, 30 min. Potency, µM (top dose mostly 76.9 µM), inactives show top-dose activation (cAMP increase), usual class: activators. 340,000 tested, 0.13% active. AID 624287; active = well fitted activation curve with a large enough effect; inconclusive = small, poorly fitted or top-dose-only effect, or another doubt; inactive = no such curve, though single readings can be large or run the other way; cell line not stated here;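 note: phosphodiesterase inhibitor Ro 20-1724 added with compounds to block cAMP breakdown; potency is the fitted concentration of half-maximal effect; nearly all actives have a fitted effect of over 60% in size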
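Cells stably selected in G418 were plated at 2000/well, grown 16-24 hr, then given compounds in DMSO with the PDE inhibitor […] (300 uM solution added) for 30 min at 37C; cAMP was read by HTRF.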
gsp antag: gsp mutant antagonism; gsp-mutant cells, cAMP HTRF, 30 min; Potency, µM (top dose mostly 76.9 µM), without a hit: at the highest dose activity change, negative = inhibition, most hits filed as inhibitors; 340,000 tested, 0.4% active; calls by dose curve; cell line not stated here;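 note: intracellular cAMP measured with PDE inhibitor Ro 20-1724 present during compound exposure; potency is the fitted concentration of half-maximal effect; % is set by controls: 0 for no effect and ±100 for the full control effect; nearly all actives have a fitted effect of over 65% in size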
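Cells, 2000/well, grown 16–24 h in DMEM 10% FBS with 0.5 mg/ml G418, then compounds plus […] (300 uM addition stock), 30 min at 37C. cAMP read by HTRF (cAMP-d2 and anti-cAMP antibody-K in lysis buffer) after 30 min RT.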
Akt phos inh: inhibitors of Akt phosphorylation; Neuro2A IGF-stimulated pAkt S473 HTRF, 20 min; active compounds read low; activity change, % for hits at 50 µM; 360,000 tested, 0.32% active; AID 651550; in the data active = activity change below about -80%; inconclusive = mostly about -51% to -80%; note: % is set by controls: 0 for no effect and ±100 for the full control effect
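Single-point screen (50 µM final compound) in Neuro2A cells stimulated 20 min with 6 nM IGF at 37 deg C. After lysis, Ser473-phosphorylated Akt read by HTRF (ex 330 nm, em 615/665 nm) as the 665/615 ratio.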
RXFP1 antagonist: antagonists of human relaxin receptor RXFP1. AID 1259400. Q9HBX9. HEK293-RXFP1, relaxin-stimulated cAMP HTRF, 30 min; active compounds read low. activity change, negative = inhibition, % at 57.5 µM. 350,000 tested, 0.59% active;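 active = activity change of -60% or lower, but not beyond a set lower limit; inconclusive = change between -60% and -40%, or beyond the set limit; inactive = change above -40%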; note: % is set by controls: 0 for no effect and ±100 for the full control effect
Starred values were filed as active, the others as inactive; i = inactive; u = inconclusive; x = not tested or not shown; + = active, no number; [ ] = remark or other dose.

SMILES | RXFP1 agonist | gsp ag | gsp antag | Akt phos inh | RXFP1 antagonist
COc1ccc2c(c1)c1c(c(=O)n(Cc3ccccc3)c(=O)n1CC(=O)Nc1ccccc1F)n2C | 12% | x | x | x | x
CC(C)CCN(Cc1ccco1)C(=O)c1cc2c(s1)-c1ccccc1OC2 | 5% | x | x | x | x
COc1ccc(Cl)cc1NC(=O)NC1CCCCC1 | 1% | 9% | -11% | -127%* | 6
Cn1c(=O)c2c(c3ccccc31)OC(C)(C)CC2 | 5% | -14%[15.4 µM] | +[activator] | i | -12
O=C(Nc1ccc(OC(F)F)cc1)c1ncc(Cl)c(Cl)c1Cl | 1% | -9%[15.4 µM] | 11µM* | i | -8
CCN(CC)c1ccc(N2C(=O)CSC2=S)cc1 | -1% | 11%[15.4 µM] | -13% | i | -14
COc1ccc(N2CCN(C(=O)CSc3nc(-c4ccc(C(C)C)cc4)no3)CC2)cc1 | -1% | x | x | x | -7
COC(=O)c1ccc2nc(NC(=O)C3CCCCC3)sc2c1 | 6% | -44% | 3% | i | -9
O=C(c1cccc(N2C(=O)C3C4C=CC(C4)C3C2=O)c1)N1CCN(c2ccc(F)cc2)CC1 (stereo unspecified) | -2% | -34% | 0% | i | -3
Cc1ccc(Cl)cc1NC(=O)CSc1ccc(C(=O)O)cn1 | 4% | x | x | x | -4
O=C(c1ccc(Oc2ccc([N+](=O)[O-])cc2Cl)cc1)N1CCCC1 | -1% | -7%[15.4 µM] | 11µM* | i | -38
Cc1ccccc1-c1nc2ccccc2[nH]1 | 0% | 27% | -2% | -124%* | 0
Fc1ccc(C(c2ccc(F)cc2)N2CCNCC2)cc1 | x | x | x | x | -16
O=C(Nc1ccccc1)N1CCN(c2nc(-c3ccccc3)ns2)CC1 | 1% | 9%[15.4 µM] | 35µM* | i | -18
CN(CC(=O)NC1CCCC1)S(=O)(=O)c1cccc(Cl)c1 | x | 1%[15.4 µM] | -3% | i | -8
O=C(Cn1[nH]c(=O)c2ccccc2c1=O)Nc1ccc(-c2nnc3n2CCCCC3)cc1 | 3% | 4% | 7% | i | -3
C=CCNC(=O)C1CCN(S(=O)(=O)c2cccs2)CC1 | -2% | -6% | -3% | i | -1
COc1ccc(S(=O)(=O)N2CC(C(=O)O)Oc3ccc(CC(=O)O)cc32)cc1 (stereo unspecified) | 2% | 10% | 15% | -123%* | 5
CCOc1cc(/C=N\NC(=O)OC)ccc1OC(=O)c1ccco1 | 6% | -65% | 0% | i | -64*
CC(=O)N1CCN(S(=O)(=O)c2cccc(C(=O)Nc3ccc4c(c3)OCO4)c2)CC1 | 2% | 2%[15.4 µM] | 11µM* | i | -5
O=[N+]([O-])c1ccc(CS(=O)c2ccccc2)cc1 (stereo unspecified) | x | 18% | 2% | i | 0
Cc1nc(C)c(CC(=O)N2CCc3c([nH]c4ccccc34)C2c2ccccn2)s1 (stereo unspecified) | 1% | 21%[15.4 µM] | -4% | i | -75*
CC(=NC1CCCC1)c1c(C)[nH]n(-c2nc3ccccc3s2)c1=O | 2% | 2% | -11% | -116%* | 7
CC(=O)c1ccc(N2CCN(CC(O)COC(c3ccccc3)c3ccccc3)CC2)cc1 (stereo unspecified) | -3% | u | -20% | i | -79*
CCc1ccc2nc(SCC(=O)Nc3ccccc3N3CCOCC3)c(C#N)cc2c1 | 0% | 1%[15.4 µM] | -8% | i | -1
SMILES | RXFP1 agonist | gsp ag | gsp antag | Akt phos inh | RXFP1 antagonist
CCN1CCN(c2nc(C)c3c(n2)CC(C)CC3=O)CC1 (stereo unspecified) | -1% | 6%[15.4 µM] | 15% | i | 6
Cc1[nH]ccc(=O)c1OCc1c(Cl)cccc1Cl | -1% | u | 10% | -114%* | -6
C=CCNc1ncnc2c1ncn2C1OC(CO)C(O)C1O (stereo unspecified) | 25µM* | 25% | 4% | i | 0
CCc1ccc(NC(=O)CC2C(=O)N(c3cccc(C)c3)C(=O)N2Cc2ccco2)cc1 (stereo unspecified) | 0% | x | x | x | -3
O=C(OCC(=O)N1CCN(c2ccccc2)CC1)c1cnc(Cl)c(Cl)c1 | -2% | x | x | x | x
Cc1cc(C)cc(NC(=O)COC(=O)c2n[nH]c3ccccc23)c1 | 1% | -25%[15.4 µM] | 10µM* | i | -25
O=C(CNC(=O)c1ccccc1)Sc1ccccc1 | x | u | 2% | i | -8
CCOC(=O)c1nnn2c1nc(SCC(C)=O)c1ccccc12 | 16µM* | 26%[15.4 µM] | 18% | i | 22
CN1CCC(NCCC(c2ccc(F)cc2)c2ccc(Cl)cc2)CC1 (stereo unspecified) | 0% | -2%[15.4 µM] | 11% | i | -86*
OC1(c2ccc(F)cc2)CSC(=Nc2cccnc2)N1Cc1ccco1 (stereo unspecified) | 0% | 0%[15.4 µM] | x | i | -62*
Cc1ccc(N(Cc2cccs2)C(=O)c2ccc(Br)o2)cc1 | 0% | x | x | x | -85*
CCOC(=O)c1c(C)n(-c2ccc(C)cc2)c2ccc(OCC(O)CN3CCN(C)CC3)cc12 (stereo unspecified) | 0% | -25% | 11% | i | -86*
CCCNC(=O)COC(=O)c1cc2c(=O)n3ccccc3nc2s1 | u | 11µM* | 3% | i | 12
OCC1(Cc2ccc(F)cc2F)CCCN(Cc2ccc(Cl)cc2)C1 (stereo unspecified) | 0% | -256% | 9% | i | -61*
Cc1cc(C)n(CC(O)Cn2c3ccccc3c3ccccc32)n1 (stereo unspecified) | -1% | u | -13% | i | -5
CC(C)(C)c1ccc(C(=O)N(Cc2ccc(F)cc2)Cc2ccco2)cc1 | 1% | x | x | x | -79*
Cc1ccc(CSc2nc(=O)c3c(C)cc(C)nc3n2C2CC2)cc1 | 10% | x | x | x | -62*
Cc1cc(-c2c(C)[nH]n(-c3ccc(Cl)cc3)c2=O)n(-c2ccc(Cl)cc2)n1 | 0% | -14% | 32µM* | i | -17
NC(=O)c1ccc(NC(=O)CN2CCN(S(=O)(=O)c3ccc4c(c3)OCCO4)CC2)cc1 | -2% | 21% | 50µM* | i | -7
CCc1ccccc1NC(=O)c1ccc2c(c1)N(Cc1cc(C)ccc1C)C(=O)c1ccccc1S2(=O)=O | 5% | x | x | x | x
Cc1cc(-c2ccccc2)nc(SCc2ccc(C(=O)O)cc2)n1 | 0% | -33% | 35µM* | i | -3
COc1ccc(OC)c(CNS(=O)(=O)c2ccc3c(c2)CCCN3C(C)=O)c1 | -1% | x | x | x | 1
Cc1cc(C=O)c(C)n1-c1ccc(NC2CCCC2)c([N+](=O)[O-])c1 | 0% | 1%[15.4 µM] | -12% | i | -65*
